Our source for the Potency and outcome values is PubChem BioAssay (Tox21).

A short description of assay [1]: qHTS RealTime-Glo MT Cell Viability Assay in HEK293 cells - 0 hour (AID 1224880). Further: nearly all actives have a fitted effect of over 45% in size. Further: potency means the concentration at half of the fitted maximal effect. Put shortly: (§1)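 Luminescence readout at each listed time point; HEK293, 600 cells/well, RealTime-Glo MT reagent added with cells; compounds pinned (23 nL in DMSO) after 5 h at 37 C; continuous culture at 37 C.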
Background: Quantitative high-throughput screening tests each substance at several concentrations.

Assay [2] in a line: A CellTox Green Cytotoxicity Assay to monitor cytotoxicity in HEK293 cells - 32 hour (AID 1224881). Further: nearly all actives have a fitted effect of over 40% in size. Put shortly:
(§2)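 Read-out: fluorescence of a cell-impermeant cyanine dye staining DNA of dead cells, proportional to cytotoxicity. HEK293, 600 cells/well with reagent, compound (23 nL DMSO) added after 5 h; reads at 0, 8, 16, 24, 32, 40 h.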

Assay [3] is described as follows: A CellTox Green Cytotoxicity Assay to monitor cytotoxicity in HepG2 cells - 0 hour (AID 1224882). Further: nearly all actives have a fitted effect of over 35% in size. Put shortly:
(§3)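 HepG2, 600 cells/well premixed w/ CellTox Green; 5 h settle, 37 C/5% CO2; pintool cpd add (DMSO); 37 C, 40 h; fluorescence read at 0, 8, 16, 24, 32, 40 h.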

Assay [4] is described as follows: A CellTox Green Cytotoxicity Assay to monitor cytotoxicity in HepG2 cells - 32 hour (AID 1224883). Further: nearly all actives have a fitted effect of over 50% in size. The method in brief:
as §3

Assay [5] in a line: A CellTox Green Cytotoxicity Assay to monitor cytotoxicity in HEK293 cells - 8 hour (AID 1224884). Further: nearly all actives have a fitted effect of over 35% in size. The method in brief:
as §2

Assay [6] in a line: qHTS RealTime-Glo MT Cell Viability Assay in HepG2 cells - 16 hour (AID 1224885). Further: nearly all actives have a fitted effect of over 50% in size. Put shortly:
(§4)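 Viability was tracked continuously by NanoLuc luminescence from prosubstrate reduced by living HepG2 cells, at successive time points over 40 h of compound exposure. Cells with reagent were preincubated 5 h at 37 °C before compound addition.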

Assay [7] can be described thus: qHTS RealTime-Glo MT Cell Viability Assay in HEK293 cells - 24 hour (AID 1224886). Further: top concentration of the series differs between compounds; nearly all actives have a fitted effect of over 50% in size. The method in brief:
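Viability tracked continuously by luminescence as live cells reduce a prosubstrate for NanoLuc; HEK293 cells preincubated 5 h, compound-treated at 37 C, and read at 0, 8, 16, 24, 32 and 40 h.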

Assay [8] in a line: A CellTox Green Cytotoxicity Assay to monitor cytotoxicity in HEK293 cells - 16 hour (AID 1224888). Further: nearly all actives have a fitted effect of over 35% in size. The method in brief: as §2
The nature of assay [9]: qHTS RealTime-Glo MT Cell Viability Assay in HepG2 cells - 0 hour (AID 1224889). Further: nearly all actives have a fitted effect of over 50% in size. The method in brief: as §4
A short description of assay [10]: A CellTox Green Cytotoxicity Assay to monitor cytotoxicity in HepG2 cells - 8 hour (AID 1224890). Further: nearly all actives have a fitted effect of over 45% in size. Put shortly: as §3
A short description of assay [11]: qHTS assay to identify small molecule antagonists of the estrogen receptor alpha (ER-alpha) signaling pathway using the BG1 cell line in the presence of 0.1 nM 17-beta-estradiol - cell viability counter screen (AID 1259241). Further: nearly all actives have a fitted effect of over 40% in size. Put shortly:
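VM7Luc4E2 cells (endogenous full-length ER-alpha, 4xERE-luciferase), cultured 5 days in charcoal-stripped serum, exposed to compounds with 0.1 nM 17beta-estradiol (final) for 22 hr at 37C. Viability read in same wells as live-cell protease fluorescence after 30 min.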

Assay [12] in a line: qHTS assay to identify small molecule antagonists of the androgen receptor (AR) signaling pathway using the MDA cell line in the presence of 0.5 nM R1881 - cell viability counter screen (AID 1259242). Further: nearly all actives have a fitted effect of over 45% in size. Put shortly:
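Live-cell protease fluorescence, CellTiter-Fluor, 30 min at 37C. Cells: MDA-kb2, 3,000/well, preincubated 5 hr. Compounds plus 0.5 nM R1881 final, 16 hr, 37C, 0% CO2.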

A short description of assay [13]: qHTS assay to identify small molecule phospholipidosis (PLD) inducers (AID 1259344; active means well fitted curve in the direction sought with a large enough effect; an effect the other way counts as inactive or inconclusive). The method in brief:
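After 4 h attachment on collagen I, HepG2 cells were dosed with compound alongside LipidTOX Red, kept 24 h at 37 C, fixed, and imaged for lamellar phospholipid pits.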

Assay [14] in a line: qHTS assay to identify small molecule HDAC inhibitors (AID 1259364).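 Further: wild-type HCT-116 cells with endogenous class I/II HDAC activity; top concentration of the series differs between compounds; nearly all actives have a fitted effect of over 45% in size.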 Put shortly:
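HCT-116 (wild type), 1,500 cells/well, overnight; compound 2 hr 37C 5% CO2; HDAC-Glo I/II reagent 30 min RT; luminescence readout.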

The nature of assay [15]: qHTS assay to identify small molecule HDAC inhibitors - cell viability counter screen (AID 1259365). The method in brief: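 Wild-type HCT-116 cells, 1,500/well, cultured overnight, then compound-treated 2 h at 37 C. Viability measured as ATP luminescence with CellTiter-Glo after 30 min at room temperature.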
Assay [16] can be described thus: qHTS assay to identify small molecule agonists of the sonic hedgehog signaling (Shh) pathway - cell viability counter screen (AID 1259366). Further: nearly all actives have a fitted effect of over 50% in size. Put shortly: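 NIH/3T3-derived Gli1-Luc reporter cells, 2,000 per well, received compound after 4 h and were treated about 23 h at 37C. Viability measured in the same wells by CellTiter-Fluor fluorescence after 1 h.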
A short description of assay [17]: qHTS assay to identify small molecule antagonists of the sonic hedgehog signaling (Shh) pathway - cell viability counter screen (AID 1259367). Further: nearly all actives have a fitted effect of over 55% in size. The method in brief: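 Conditioned medium drove Shh signaling in 3T3 Gli1-Luc cells exposed to compounds at 37C and 5% CO2. Viability was determined from CellTiter-Fluor fluorescence, with reagent incubated 1 hr after 23 hr of treatment.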

Assay [18] addresses Androgen receptor (Homo sapiens) (UniProt P10275). Put plainly: qHTS assay to identify small molecule antagonists of the androgen receptor (AR) signaling pathway using the MDA cell line in the presence of 0.5 nM R1881 (AID 1259243). Further: nearly all actives have a fitted effect of over 50% in size. The method in brief: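 MDA-kb2, MMTV-luc (AR/GR elements); 3,000 cells/well; cpd + 0.5 nM R1881 final; 16 hr 37C, 0% CO2; ONE-Glo 30 min RT; luminescence.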

Assay [19] concerns the target Estrogen receptor (Homo sapiens) (UniProt P03372). Put plainly: qHTS assay to identify small molecule antagonists of the estrogen receptor alpha (ER-alpha) signaling pathway using the BG1 cell line in the presence of 0.1 nM 17-beta-estradiol (AID 1259244). Further: nearly all actives have a fitted effect of over 50% in size. Put shortly: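 Luminescence after ONE-Glo (30 min, room temperature) measured ERE-luciferase activity in VM7Luc4E2 cells treated 22 h with compound and 0.1 nM final 17beta-estradiol as stimulator.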

Assay [20] is described as follows: qHTS RealTime-Glo MT Cell Viability Assay in HEK293 cells - 8 hour (AID 1224887). The method in brief:
as §1

Records with an inconclusive call do not appear. Active and inactive are the calls of the source. Unless noted, the call rests on the fitted dose curve; in most records, active means well fitted curve in the direction sought with a large enough effect in the repeat runs; inconclusive means weak or mixed curves; inactive means no such curve, though single readings can be large; an effect the other way counts as inactive or inconclusive.

Sequence of Estrogen receptor (Homo sapiens) (P03372 whole entry, looked up): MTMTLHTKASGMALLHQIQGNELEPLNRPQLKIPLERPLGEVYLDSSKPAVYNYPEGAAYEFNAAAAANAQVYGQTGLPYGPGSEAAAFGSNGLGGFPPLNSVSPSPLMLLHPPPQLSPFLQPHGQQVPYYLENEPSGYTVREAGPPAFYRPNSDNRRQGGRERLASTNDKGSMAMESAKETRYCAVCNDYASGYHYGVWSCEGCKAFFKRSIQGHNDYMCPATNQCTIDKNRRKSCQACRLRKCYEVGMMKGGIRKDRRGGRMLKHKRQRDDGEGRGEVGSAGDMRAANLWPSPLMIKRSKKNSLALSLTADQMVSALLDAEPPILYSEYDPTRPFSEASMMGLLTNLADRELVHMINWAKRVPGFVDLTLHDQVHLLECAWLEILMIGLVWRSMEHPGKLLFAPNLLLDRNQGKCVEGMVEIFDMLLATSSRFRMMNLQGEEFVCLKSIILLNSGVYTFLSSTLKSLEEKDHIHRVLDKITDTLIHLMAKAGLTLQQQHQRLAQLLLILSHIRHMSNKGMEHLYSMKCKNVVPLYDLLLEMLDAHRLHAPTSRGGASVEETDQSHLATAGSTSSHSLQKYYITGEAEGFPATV
Sequence of Androgen receptor (Homo sapiens) (P10275 whole entry, looked up): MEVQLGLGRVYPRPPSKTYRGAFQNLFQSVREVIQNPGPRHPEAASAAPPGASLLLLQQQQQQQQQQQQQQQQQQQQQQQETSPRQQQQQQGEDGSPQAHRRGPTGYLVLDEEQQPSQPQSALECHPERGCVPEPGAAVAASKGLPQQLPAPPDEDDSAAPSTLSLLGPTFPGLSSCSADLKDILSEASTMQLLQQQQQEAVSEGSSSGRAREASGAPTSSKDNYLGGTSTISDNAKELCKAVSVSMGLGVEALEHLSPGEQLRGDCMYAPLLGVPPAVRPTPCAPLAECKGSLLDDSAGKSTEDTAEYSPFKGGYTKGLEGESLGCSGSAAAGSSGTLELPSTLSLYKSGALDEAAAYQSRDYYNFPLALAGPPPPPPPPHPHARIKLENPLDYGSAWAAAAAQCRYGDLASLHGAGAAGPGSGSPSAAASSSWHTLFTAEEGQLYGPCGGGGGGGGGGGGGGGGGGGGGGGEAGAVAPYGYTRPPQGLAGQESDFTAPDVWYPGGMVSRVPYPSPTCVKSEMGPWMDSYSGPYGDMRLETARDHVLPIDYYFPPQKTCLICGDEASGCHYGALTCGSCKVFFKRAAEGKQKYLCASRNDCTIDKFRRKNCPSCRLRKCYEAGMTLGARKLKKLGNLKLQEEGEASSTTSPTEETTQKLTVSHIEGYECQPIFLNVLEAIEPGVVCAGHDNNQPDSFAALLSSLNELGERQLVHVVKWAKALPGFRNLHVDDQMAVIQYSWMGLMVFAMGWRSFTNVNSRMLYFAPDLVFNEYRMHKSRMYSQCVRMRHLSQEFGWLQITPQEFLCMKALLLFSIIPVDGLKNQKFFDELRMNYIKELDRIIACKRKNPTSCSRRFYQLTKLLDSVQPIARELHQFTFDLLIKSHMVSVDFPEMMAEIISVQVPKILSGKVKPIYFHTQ

Turning to `C[N+](C)(C)CCCCCC[N+](C)(C)C`, the Potency result in assay [1], in assay [2], in [3], in assay [4], in assay [5] and in [6] was “inactive” throughout. For the same compound, the Potency entry in [7], in assay [8], in assay [9], in assay [10], in [12] and in assay [13] was “inactive” each time. Also, the Potency result in assay [14], in assay [16] and in [17] was “inactive” throughout. Also, the outcome in [11] and in assay [15] was inactive.
Consider `CC1(C)C(O)C(C)(C)C1O` (centres undefined), for which the Potency result in [1], in assay [2], in assay [3], in [4], in [5] and in [6] was “inactive” throughout. Besides, the Potency entry in assay [7], in [8], in [9], in assay [10], in assay [12] and in [18] was “inactive” each time. The Potency entry in assay [14], in [16] and in [17] was “inactive” throughout. The result in [11], in [19] and in assay [15] was inactive.
With `CCCCC/C=C\CCC=O`, the Potency entry in assay [1], in assay [2], in [3], in [4], in assay [5] and in [6] was “inactive” throughout. Further, the Potency entry in [20], in assay [8], in assay [9], in assay [10], in assay [12] and in assay [14] was “inactive” each time. Also, the Potency result in assay [16] and in [17] was “inactive” throughout. Further, the result in [11], in assay [19] and in assay [15] was inactive.
As to `CCCCCCCCS(=O)(=O)Cl`, the Potency entry in [1], in [2], in assay [3], in assay [4], in assay [5] and in assay [6] was “inactive” in each case. Further, the Potency result in assay [7], in assay [9], in [10], in [12], in assay [14] and in assay [16] was “inactive” throughout. Besides, the Potency entry in assay [17] was “inactive”. Besides, the outcome in assay [11] and in [15] was inactive.
As to `c1cnc(N2CCN(Cc3ccc4c(c3)OCO4)CC2)nc1`, the Potency result in assay [1], in assay [2], in assay [3], in [4], in [5] and in assay [6] was “inactive” throughout. Also, the Potency result in assay [7], in [8], in assay [9], in assay [10], in [12] and in assay [13] was “inactive” each time. Besides, the Potency result in [14], in assay [16] and in [17] was “inactive” each time. In addition, the outcome in assay [11], in assay [19] and in assay [15] was inactive.
Take `O=C1CCCN1C1CCCCC1`: the Potency result in [1], in assay [2], in assay [3], in assay [4], in [5] and in assay [6] was “inactive” throughout. Besides, the Potency entry in [7], in assay [20], in [10], in assay [12], in [14] and in assay [16] was “inactive” in each case. Further, the Potency result in assay [17] is “inactive”. For the same compound, the outcome in [11], in [19] and in assay [15] was inactive.
As for `CCCC(=O)O[C@]1(C(=O)CO)CC[C@H]2[C@@H]3CCC4=CC(=O)CC[C@]4(C)[C@H]3[C@@H](O)C[C@@]21C`, in assay [1], the Potency was 10.7 µM (active). Moreover, the Potency entry in assay [2], in assay [3], in assay [4], in assay [5], in [6] and in assay [7] was “inactive” each time. Moreover, the Potency result in [20], in [10], in assay [12], in assay [13], in [14] and in assay [16] was “inactive” in each case. In [17], the Potency result was “inactive”. Also, the result in assay [11] and in [15] was inactive.
Consider `COC(=O)[C@@H](N)Cc1ccc(O)c(O)c1`, for which the Potency entry in [1], in assay [2], in assay [3], in assay [4], in assay [5] and in [6] was “inactive” each time. Besides, the Potency entry in assay [20], in [8], in assay [9], in [10], in [12] and in assay [18] was “inactive” in each case. The Potency result in assay [14], in [16] and in assay [17] was “inactive” throughout. Besides, the outcome in assay [11] and in assay [15] was inactive.
